Data taken from the supplement of paper PMC6555819.

test system: PPARg:RXRa 30nM:10nM, anti-RXR (NR concentration 30 nM, RXRa partner concentration 10 nM); assay: PBM binding z-score (relative to random genomic background probes); higher = stronger binding; sequences stand for … in GC…GCGATTGACAGCGTAGAATGAAGG
Summary of the method: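 Regression normalization was applied to scanned fluorescence from custom Agilent 4×180K protein-binding microarrays. Before scanning, arrays were incubated 1 h with ligand-free nuclear receptor dimers, and binding was detected with antibodies against each partner (one per run). Binding z-scores use the random background probes as reference.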

| Sequence | PBM binding z-score |
| --- | --- |
| CCATGTAGGTTAAGGGGGTCATTCAGTTTGAAAG | 4.55 |
| TCGATTAGGTTACGGGGGCATTCAGGGATGAAGA | 4.89 |
| CCGAGTAGGTTACGAGGGGGCATTCTGTGCGAAT | 0.457 |
| TCGACTAGGTTACGGGGGCATTCAGGGATGAAGA | 4.68 |
| TCGAGTACGTTACGGGGGCATTCAGGGATGAAGA | 1.42 |
| TTGAGTAGGTTACGGGGGCATTCAGGGATGAAGA | 4.81 |
| TCGAGTAGGTTCCGGGGGCATTCAGGGATGAAGA | 1.38 |
| CCGGGTAGGTTACGAGGGGGCATTCAGTGCGAAT | 1.05 |
| CTATGTAGGTTAAGGGGGTCACTCAGTTTGAAAG | 6.23 |
| CTATGTAGGTTAAGGGGGTCATTCTGTTTGAAAG | 6 |
| CTATGTAAGTTAAGGGGGTCATTCAGTTTGAAAG | 2.84 |
| CTATGCAGGTTAAGGGGGTCATTCAGTTTGAAAG | 3.13 |
| CCGAGTAGGTTACGAGGGGGTATTCAGTGCGAAT | 1.22 |
| TCGAGGAGGTTACGGGGGCATTCAGGGATGAAGA | 4.08 |
| CTATGTAGGTTGAGGGGGTCATTCAGTTTGAAAG | 2.9 |
| CCGAGTAGGTTACAAGGGGGCATTCAGTGCGAAT | 0.773 |
| CTACGTAGGTTAAGGGGGTCATTCAGTTTGAAAG | 2.76 |
| CCGAGTAGGTTACGAGGCGGCATTCAGTGCGAAT | -0.404 |
| CCGAGTAGGTTATGAGGGGGCATTCAGTGCGAAT | 1.53 |
| TCGAGTCGGTTACGGGGGCATTCAGGGATGAAGA | 1.58 |

| Sequence | PBM binding z-score |
| --- | --- |
| TCGAGTAGGTTACGGGGGGATTCAGGGATGAAGA | 3.29 |
| CCGAGTAGGTTACGATGGGGCATTCAGTGCGAAT | -0.257 |
| TCGAGTAGGTTACCGGGGCATTCAGGGATGAAGA | 1.46 |
| TCGAGTAGGTTACGGGGGCAGTCAGGGATGAAGA | 2.93 |
| TCGAGTAGGTTGCGGGGGCATTCAGGGATGAAGA | 2.32 |
| CTATGTAGGTTAAGGGGGTCGTTCAGTTTGAAAG | 4.96 |
| CCGAGTGGGTTACGAGGGGGCATTCAGTGCGAAT | 0.567 |
| CTATTTAGGTTAAGGGGGTCATTCAGTTTGAAAG | 4.74 |
| CCGAGTAGGTTACGAAGGGGCATTCAGTGCGAAT | -0.292 |
| TCGAGTAGGTTACGGGGGCATTCCGGGATGAAGA | 2.85 |
| TCGAGTAGGTTAAGGGGGCATTCAGGGATGAAGA | 3.91 |
| CTATATAGGTTAAGGGGGTCATTCAGTTTGAAAG | 6.09 |
| CTATGTAGGTTAAGGGGGGCATTCAGTTTGAAAG | 6.02 |
| CCGAGTAGGTTAGGAGGGGGCATTCAGTGCGAAT | 1.44 |
| TCGAGTAGGCTACGGGGGCATTCAGGGATGAAGA | 1.38 |
| CTATGTAGGGTAAGGGGGTCATTCAGTTTGAAAG | 5 |
| CTATGTAGGTTATGGGGGTCATTCAGTTTGAAAG | 5.25 |
| CTGTGTAGGTTAAGGGGGTCATTCAGTTTGAAAG | 4.23 |
| CCGAGTTGGTTACGAGGGGGCATTCAGTGCGAAT | -0.706 |
